Each structure is given as a SMILES string. The source made the active and inactive calls. Rule for the calls: active = hit-call score of the fitted dose curve at least 0.9, where 1 is the maximum; inactive = score below 0.9.

By AC50 is commonly meant the concentration giving half of the maximal activity seen.

Sequence of Hepatocyte nuclear factor 3-beta (Homo sapiens) (Q9Y261 whole entry, looked up): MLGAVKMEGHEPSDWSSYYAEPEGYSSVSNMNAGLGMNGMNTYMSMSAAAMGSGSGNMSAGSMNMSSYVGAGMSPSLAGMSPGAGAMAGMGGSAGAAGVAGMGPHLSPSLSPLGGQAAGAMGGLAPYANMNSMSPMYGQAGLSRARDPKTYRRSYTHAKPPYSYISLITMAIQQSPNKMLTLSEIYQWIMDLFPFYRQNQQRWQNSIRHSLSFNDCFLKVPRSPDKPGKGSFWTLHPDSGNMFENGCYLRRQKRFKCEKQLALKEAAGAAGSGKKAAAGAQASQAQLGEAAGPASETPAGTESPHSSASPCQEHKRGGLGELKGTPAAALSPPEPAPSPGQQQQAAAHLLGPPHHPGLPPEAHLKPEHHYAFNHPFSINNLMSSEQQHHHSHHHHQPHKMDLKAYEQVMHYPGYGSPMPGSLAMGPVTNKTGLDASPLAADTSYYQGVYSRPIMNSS

Tested on in one assay: not listed separately
As to the kind of experiment: ATG_ERE_CIS: Attagene CIS-FACTORIAL HepG2 Assay for Estrogen Response Element (ERE) (AID 2282940). The settings on record: HepG2 ERE cis-reporter, Attagene RNA transcript; actives raise or lower the signal. Put shortly: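 After 24 h compound treatment, RNA from transfected HepG2 cells was reverse-transcribed, reporter cDNA PCR-amplified, FAM-labelled, HpaI-cut and resolved by capillary electrophoresis. ERE-driven cis reporter transcripts reflect endogenous factors; gain or loss scored against DMSO.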
As to `CCCCCCOc1ccc(N)cc1`, the compound was classed as inactive.
For the compound `C=CC(C)(CCC=C(C)C)OC(=O)C=Cc1ccccc1` (stereo unspecified), the AC50 is 17.7 µM (active).
In the case of `CCCCCCCCCCCCCC(=O)OC(C)C`, the result was inactive.
Take `CCCCCC(=O)OCC`: the result was inactive.
As for `CCCCCCCOC(=O)c1ccc(O)cc1`, the AC50 is 19.3 µM (active).
As to `Cc1ccccc1CCO`, the compound was called inactive.
On the same count and under the same terms, the same measure for `CCC(C)N` (stereo unspecified): “inactive”.
For `COC(OC)(C(=O)c1ccccc1)c1ccccc1`, the AC50 is 2.01 µM (active).
Still for that read-out and setting: the same measure for `[Cl][Eu]([Cl])[Cl]`: 51.6 µM (active).
As for `Nc1ncnc2nc[nH]c12`, the compound was classed as inactive.
Regarding `COc1ccc(C(=O)/C(Br)=C\C(=O)O)cc1`, the outcome was inactive.
Still for that read-out and setting: the same measure for `CCN1CN(CC)CN(CC)C1`: “inactive”; for `CCOC(=O)c1ccc(C)cc1`: “inactive”.
For `Cc1ccc(S(=O)(=O)N=C=O)cc1`, the call was inactive.
For the compound `C=C(C)C1CC=C(C)CC1` (stereo unspecified), the compound was classed as inactive.
For the compound `Cc1ccc2c(c1)CCCN2`, the result was inactive.
On the same count and under the same terms, the entry for `C=CC(=O)OCCCCCCOC(=O)C=C` is “inactive”; for `c1ccc2sc(SSN3CCOCC3)nc2c1` it is “inactive”; for `CCCCOCCOCCOC(C)=O` it is “inactive”.
For the compound `CC(=O)OCCc1ccccc1`, the compound was called inactive.
On the same count and under the same terms, the same measure for `CC(=O)OC/C=C(/C)CCC=C(C)C`: “inactive”.
The same measure, in the same setting: the entry for `CCCCCC1=CCCC1=O` is “inactive”.
For the compound `COc1ccc(C(=O)c2ccccc2)c(O)c1`, the AC50 is 5.69 µM (active).
Turning to `CC(C)(CO)COC(=O)C(C)(C)CO`, the call was inactive.
As to `CCOB(OCC)OCC`, the result was inactive.
On to `CC(=O)CCC1=C(C)CCCC1(C)C`, for which the AC50 is 29.8 µM (active).
The same measure, in the same setting: the figure for `CCCCCCCCCCCC(C)=O` is 1.3 µM (active).
Regarding `O=C1CCCCCCCCCCC1`, the compound was called inactive.
In the case of `Nc1nc(N)nc(-c2ccccc2)n1`, the outcome was inactive.
`Cc1c(O)cccc1O`: the AC50 is 61.4 µM (active).

Tested on in another assay: not listed separately
As to the kind of experiment: ATG_Ets_CIS: Attagene CIS-FACTORIAL HepG2 Assay for human Erythroblast Transformation Specific (ETS) (AID 2282941). The settings on record: HepG2 ETS cis-reporter transcription, actives raise or lower the signal. The procedure, abridged:
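Bidirectional fit versus DMSO of reporter mRNA signal, detected by RT-PCR and capillary electrophoresis in HepG2 cells transiently transfected with cis-element reporters and dosed 24 h.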
Turning to `CCCCCCOc1ccc(N)cc1`, the result was inactive.
Same read-out and setting: the entry for `C=CC(C)(CCC=C(C)C)OC(=O)C=Cc1ccccc1` (stereo unspecified) is “inactive”; for `CCCCCCCCCCCCCC(=O)OC(C)C` it is “inactive”.
On the same count and under the same terms, the same measure for `CCCCCC(=O)OCC`: “inactive”.
Regarding `CCCCCCCOC(=O)c1ccc(O)cc1`, the outcome was inactive.
Same read-out and setting: the same measure for `Cc1ccccc1CCO`: “inactive”; for `CCC(C)N` (stereo unspecified): “inactive”; for `COC(OC)(C(=O)c1ccccc1)c1ccccc1`: “inactive”.
Same read-out and setting: the same measure for `[Cl][Eu]([Cl])[Cl]`: “inactive”; for `Nc1ncnc2nc[nH]c12`: “inactive”; for `COc1ccc(C(=O)/C(Br)=C\C(=O)O)cc1`: “inactive”.
Consider `CCN1CN(CC)CN(CC)C1`, for which the AC50 is 175 µM (active).
As to `CCOC(=O)c1ccc(C)cc1`, the result was inactive.
On to `Cc1ccc(S(=O)(=O)N=C=O)cc1`, for which the compound was classed as inactive.
With `C=C(C)C1CC=C(C)CC1` (stereo unspecified), the compound was classed as inactive.
Same read-out and setting: the same measure for `COc1cc(C)ccc1O`: “inactive”; for `C=CC(=O)OCCCCCCOC(=O)C=C`: “inactive”; for `c1ccc2sc(SSN3CCOCC3)nc2c1`: “inactive”.
Still for that read-out and setting: the entry for `CCCCOCCOCCOC(C)=O` is “inactive”.
Still for that read-out and setting: the same measure for `CC(=O)OCCc1ccccc1`: “inactive”.
For the compound `CC(C)CC(=O)OCc1ccccc1`, the outcome was inactive.
The same measure, in the same setting: the same measure for `CC(=O)OC/C=C(/C)CCC=C(C)C`: “inactive”; for `CCCCCC1=CCCC1=O`: “inactive”.
For `CCC(C)(O)CCCC(C)C` (stereo unspecified), the compound was classed as inactive.
In the case of `COc1ccc(C(=O)c2ccccc2)c(O)c1`, the compound was called inactive.
The same measure, in the same setting: the entry for `CC(C)(CO)COC(=O)C(C)(C)CO` is “inactive”.
On the same count and under the same terms, the entry for `Cc1c[nH]c(=O)[nH]c1=O` is “inactive”; for `CCOB(OCC)OCC` it is “inactive”; for `CC(=O)CCC1=C(C)CCCC1(C)C` it is “inactive”.
In the case of `CCCCCCCCCCCC(C)=O`, the AC50 was 160 µM (active).
For the compound `O=C1CCCCCCCCCCC1`, the result was inactive.
The same measure, in the same setting: the entry for `Nc1nc(N)nc(-c2ccccc2)n1` is “inactive”.
Consider `CCOC(=O)C1=NOC(c2ccccc2)(c2ccccc2)C1`, for which the compound was called inactive.
As to `Cc1c(O)cccc1O`, the outcome was inactive.

A further assay addresses Hepatocyte nuclear factor 3-beta (Homo sapiens) (UniProt Q9Y261). As to the kind of experiment: ATG_FoxA2_CIS: Attagene CIS-FACTORIAL HepG2 Assay for human Forkhead box A2 (FOXA2) (AID 2282942). As to conditions: HepG2 cis-reporter transcription factor activity, 24 h; actives raise or lower the signal. The procedure, abridged:
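HepG2 transiently transfected with a multiplexed cis-promoter reporter library read endogenous FOXA2 activity. After 24 h compound exposure, reporter mRNA was quantified by RT-PCR, HpaI digestion and capillary electrophoresis. Bidirectional fit against DMSO.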
Consider `CC(Cl)COP(=O)(OCC(C)Cl)OCC(C)Cl` (stereo unspecified), for which the compound was called inactive.
The same measure, in the same setting: the same measure for `CCCCCCC=O`: “inactive”; for `CCCCCCOc1ccc(N)cc1`: “inactive”; for `C=CC(C)(CCC=C(C)C)OC(=O)C=Cc1ccccc1` (stereo unspecified): “inactive”.
On the same count and under the same terms, the entry for `CCCCCCCCCCCCCC(=O)OC(C)C` is “inactive”; for `CCCCCC(=O)OCC` it is “inactive”; for `CCCCCCCOC(=O)c1ccc(O)cc1` it is “inactive”.
The same measure, in the same setting: the entry for `Cc1ccccc1CCO` is “inactive”.
Regarding `CCC(C)N` (stereo unspecified), the outcome was inactive.
For the compound `COC(OC)(C(=O)c1ccccc1)c1ccccc1`, the compound was called inactive.
The same measure, in the same setting: the same measure for `[Cl][Eu]([Cl])[Cl]`: “inactive”; for `Nc1ncnc2nc[nH]c12`: “inactive”.
Same read-out and setting: the entry for `COc1ccc(C(=O)/C(Br)=C\C(=O)O)cc1` is “inactive”.
Still for that read-out and setting: the same measure for `CCN1CN(CC)CN(CC)C1`: “inactive”; for `CCOC(=O)c1ccc(C)cc1`: “inactive”.
As to `Cc1ccc(S(=O)(=O)N=C=O)cc1`, the call was inactive.
For the compound `C=C(C)C1CC=C(C)CC1` (stereo unspecified), the compound was classed as inactive.
`Cc1ccc2c(c1)CCCN2`: the compound was called inactive.
In the case of `COc1cc(C)ccc1O`, the result was inactive.
Same read-out and setting: the entry for `C=CC(=O)OCCCCCCOC(=O)C=C` is “inactive”.
Still for that read-out and setting: the same measure for `c1ccc2sc(SSN3CCOCC3)nc2c1`: “inactive”; for `CCCCOCCOCCOC(C)=O`: “inactive”; for `CC(=O)OCCc1ccccc1`: “inactive”.
On the same count and under the same terms, the same measure for `CC(C)CC(=O)OCc1ccccc1`: “inactive”; for `CC(=O)OC/C=C(/C)CCC=C(C)C`: “inactive”.
For the compound `CCCCCC1=CCCC1=O`, the compound was called inactive.
Regarding `CCC(C)(O)CCCC(C)C` (stereo unspecified), the compound was classed as inactive.
On the same count and under the same terms, the same measure for `COc1ccc(C(=O)c2ccccc2)c(O)c1`: “inactive”.
Same read-out and setting: the same measure for `CC(C)(CO)COC(=O)C(C)(C)CO`: “inactive”.
Same read-out and setting: the same measure for `Cc1c[nH]c(=O)[nH]c1=O`: “inactive”; for `CCOB(OCC)OCC`: “inactive”.
Turning to `CC(=O)CCC1=C(C)CCCC1(C)C`, the outcome was inactive.
Same read-out and setting: the entry for `CCCCCCCCCCCC(C)=O` is “inactive”.
Still for that read-out and setting: the entry for `O=C1CCCCCCCCCCC1` is “inactive”; for `Nc1nc(N)nc(-c2ccccc2)n1` it is “inactive”; for `CCOC(=O)C1=NOC(c2ccccc2)(c2ccccc2)C1` it is “inactive”.
For `Cc1c(O)cccc1O`, the result was inactive.

Values taken from PubChem BioAssay (EPA / NIEHS).
